Laboratory results taken from PubChem BioAssay AID1159580 (chemical genetic matrix, 2015).
Hit rate of the full screen: of about 5,500 compounds, about 2,000 (36%) were called active. Another 18% or so got no clear call; they are omitted. Rule as the data show it: active = normalized growth mostly below about 0.91 (no sharp cut-off); inconclusive = no clear call, values can overlap the other calls; inactive = mostly above about 0.92. The list shows a part of the results.

Assay: chemical genetic growth profiling, strain panel (AID 1159580);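 also: tested at 20 µM; growth read once vehicle control cultures reached saturation at 30 °C; 1 = growth at the plate median or of vehicle wells; lower values mean less growth of the strain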
Conditions: S. cerevisiae deletion strains, growth OD
[1] = locus YAL040C, strain CLN3, hits give low values
[2] = locus YCL061C, strain MRC1 (second series), hits give low values
[3] = locus YDR150W, strain NUM1, hits give low values
[4] = locus YDR363W, strain ESC2, hits give low values
[5] = locus YER002W, strain NOP16, hits give low values
[6] = locus YMR263W, strain SAP30, hits give low values
[7] = locus YNL153C, strain GIM3, hits give low values
[8] = locus YNL175C, strain NOP13, hits give low values
[9] = locus YNL197C, strain WHI3, hits give low values
[10] = locus YNL224C, strain SQS1, hits give low values
[11] = locus YNL322C, strain KRE1, hits give low values
[12] = locus YOR083W, strain WHI5 (second series), hits give low values
[13] = locus YPL241C, strain CIN2, hits give low values

Measured: normalized growth

O=C(Nc1ccccc1Sc1ccc([N+](=O)[O-])cc1[N+](=O)[O-])C(Cl)(Cl)Cl
inactive: locus YAR019C, strain CDC15, hits give low values 0.972 | locus YBL105C, strain PKC1, hits give low values 0.972 | locus YBR135W, strain CKS1, hits give low values 0.973 | locus YBR136W, strain MEC1, hits give low values 0.97 | locus YBR160W, strain CDC28, hits give low values 0.983 | locus YDL017W, strain CDC7, hits give low values 0.975 | locus YDL028C, strain MPS1, hits give low values 0.973 | locus YDL101C, strain DUN1, hits give low values 0.976 | locus YDL108W, strain KIN28, hits give low values 0.958 | locus YDL132W, strain cdc53, hits give low values 0.983 | locus YDL214C, strain PRR2, hits give low values 0.987 | locus YDR052C, strain DBF4, hits give low values 0.974 | locus YDR054C, strain cdc34, hits give low values 0.971 | locus YDR226W, strain ADK1, hits give low values 0.965 | locus YDR477W, strain SNF1, hits give low values 0.977 | locus YER123W, strain YCK3, hits give low values 0.986 | locus YER133W, strain GLC7, hits give low values 0.969 | locus YFL009W, strain cdc4, hits give low values 0.96 | locus YFL029C, strain CAK1, hits give low values 0.973 | locus YFR003C, strain YPI1, hits give low values 0.965 | locus YFR019W, strain FAB1, hits give low values 0.984 | locus YFR028C, strain CDC14, hits give low values 0.966 | locus YGR040W, strain KSS1, hits give low values 0.975 | locus YGR052W, strain FMP48, hits give low values 1.02 | locus YGR092W, strain DBF2, hits give low values 0.985 | locus YHR030C, strain SLT2, hits give low values 1.02 | locus YHR079C, strain IRE1, hits give low values 0.967 | locus YHR082C, strain KSP1, hits give low values 1.06 | locus YHR205W, strain SCH9, hits give low values 0.795 | locus YIL147C, strain SLN1, hits give low values 0.972 | locus YJL095W, strain BCK1, hits give low values 1.01 | locus YJL128C, strain PBS2, hits give low values 0.92 | locus YJL157C, strain FAR1, hits give low values 0.97 | locus YJR016C, strain ILV3, hits give low values 0.971 | locus YJR066W, strain TOR1 (second series), hits give low values 0.967 | locus YJR066W, strain TOR1, hits give low values 1.1 | locus YKL048C, strain ELM1, hits give low values 0.976 | locus YKL067W, strain YNK1, hits give low values 0.982 | locus YKL101W, strain HSL1, hits give low values 1 | locus YKL193C, strain SDS22, hits give low values 0.965 | locus YKL203C, strain TOR2, hits give low values 1.02 | locus YLR113W, strain HOG1, hits give low values 1.04 | locus YLR133W, strain CKI1, hits give low values 0.977 | locus YLR403W, strain SFP1, hits give low values 0.873 | locus YML070W, strain DAK1, hits give low values 0.998 | locus YMR001C, strain CDC5, hits give low values 0.975 | locus YMR205C, strain PFK2 (second series), hits give low values 0.973 | locus YMR277W, strain FCP1, hits give low values 0.955 | locus YNL006W, strain LST8, hits give low values 0.991 | locus YNL020C, strain ARK1, hits give low values 0.994 | locus YNL161W, strain CBK1, hits give low values 0.968 | locus YNL183C, strain NPR1, hits give low values 1.1 | locus YNL207W, strain RIO2, hits give low values 0.967 | locus YNL222W, strain SSU72, hits give low values 0.976 | locus YNL307C, strain MCK1 (second series), hits give low values 1 | locus YOL078W, strain AVO1, hits give low values 0.978 | locus YOL136C, strain PFK27, hits give low values 0.982 | locus YOR061W, strain CKA2, hits give low values 0.98 | locus YOR119C, strain RIO1, hits give low values 1.05 | locus YOR231W, strain MKK1, hits give low values 1.08 | locus YOR329C, strain SCD5, hits give low values 0.986 | locus YPL031C, strain PHO85, hits give low values 0.959 | locus YPL153C, strain RAD53, hits give low values 0.975 | locus YPL204W, strain HRR25, hits give low values 0.966 | locus YPL209C, strain IPL1, hits give low values 0.971 | locus YPL256C, strain CLN2, hits give low values 0.996 | locus YPR025C, strain CCL1, hits give low values 0.991 | locus YPR106W, strain ISR1, hits give low values 0.952 | locus YPR111W, strain DBF20, hits give low values 0.964 | strain NNK1, hits give low values 0.972 | strain TSCII, hits give low values 0.981

C/C(O)=C(\C#N)C(=O)Nc1cc(Br)ccc1Br
inactive: locus YAL013W, strain DEP1, hits give low values 0.98 | [1] 1.01 | [2] 0.99 | [3] 0.989 | [4] 1.05 | [5] 1 | locus YGR078C, strain PAC10, hits give low values 0.97 | locus YGR229C, strain SMI1, hits give low values 1.01 | locus YJR075W, strain HOC1, hits give low values 1.02 | [6] 0.969 | [7] 0.999 | [8] 0.959 | [9] 0.961 | [10] 0.967 | [11] 0.983 | [12] 0.972 | [13] 0.98

Oc1ccc2c3c1O[C@H]1[C@@H](O)CC[C@@]4(O)C(C2)N(CC2CCC2)CCC314 (stereo partly drawn)
inactive: [1] 1.01 | [2] 0.998 | [3] 1.01 | [4] 1.01 | [5] 1 | [6] 1 | locus YMR307W, strain GAS1, hits give low values 0.998 | locus YNL128W, strain TEP1, hits give low values 0.995 | [7] 1.01 | [8] 1.01 | [9] 1.03 | [10] 1.02 | [11] 1.01 | [12] 0.984 | [13] 1
